# This is a sample that favours compounds with a hit; in the whole collection about 4.6% have one here.
# HCV inhibitor: inhibitors of hepatitis C virus infection. 340,000 compounds, 3.4% hits. Potency, µM (highest dose often 41.8 µM), actives largely listed as inhibitors. Huh7.5.1 HCVcc-Cre infection, luciferase reporter, 44 h; active = well fitted inhibition curve with a large enough effect; inconclusive = small, poorly fitted or top-dose-only effect, or another doubt; inactive = no such curve, though single readings can be large or run the other way
#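 Infectious HCV cell culture screen: compound-treated cells (1,000/well, pre-plated 4 h) are infected with HCVcc-Cre at roughly 0.5 moi and grown 44 h. Infection is quantified by luciferase signal after 15 min substrate incubation at room temperature.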
# Marburg entry inh: inhibitors of Marburg virus binding or cell entry. 300,000 compounds, 1.8% hits. Potency, µM (top dose mostly 37.8 µM), most hits filed as inhibitors. AID 540276. Marburg virus pseudotyped entry inhibition, cell reporter; calls by dose curve; tested in HEK293 cells
# Vaccinia Venus: vaccinia inhibition (Venus reporter); Vaccinia virus Venus reporter expression, fluorescence; 330,000 compounds, 0.46% hits; Potency, µM (titrated, usually from 36.5 µM), most hits filed as inhibitors; AID 720580; calls by dose curve; tested in A549 cells; also: nearly all actives have a fitted effect of over 30% in size
# Lassa entry inh: Lassa virus entry inhibition | Lassa virus pseudotype entry inhibition, cell reporter | AID 540256 | 300,000 compounds, 1.2% hits | Potency, µM (series often up to 37.9 µM), actives largely listed as inhibitors; calls by dose curve; tested in HEK293 cells; also: nearly all actives have a fitted effect of over 50% in size
# Vaccinia mCherry: vaccinia inhibition (mCherry reporter) | Potency, µM (doses to about 36.5 µM), actives largely listed as inhibitors | 310,000 compounds, 0.63% hits | AID 720579 | Vaccinia virus mCherry reporter infection, fluorescence; calls by dose curve; tested in A549 cells; also: nearly all actives have a fitted effect of over 35% in size
# A number is an active result; 0 = inactive; ? = inconclusive; - = not tested or not shown; [ ] = dose if it differs, or a comment.
SMILES,HCV inhibitor,Marburg entry inh,Vaccinia Venus,Lassa entry inh,Vaccinia mCherry
Cc1cc(=O)n2cc(-c3ccccc3)nc2[nH]1,0,0,-,0,-
Cc1ccc(N2CN=c3s/c(=C/c4cccnc4)c(=O)n3C2)cc1,-,0,-,-,-
O=C(NC1CCCc2ccccc21)c1cccc(S(=O)(=O)N2CCN(c3ccccc3)CC2)c1 (configuration not stated),?,0,-,0,-
Cc1ccc(-n2ncc3c(NCCCN(C)C)ncnc32)cc1Cl,-,-,0,?,0
CCOc1ccc(Oc2c(/C=N/NC(=O)COc3ccccc3OC)c(C)nn2-c2ccccc2)cc1,13µM,?,?,?,0
COc1ccc(/C=N/Nc2cc(C)nc(-n3nc(C)cc3C)n2)c(OC)c1,?,?,?,21µM,6.3µM
Oc1ccccc1N1CCN(c2nc(-c3cccs3)nc3ccccc23)CC1,11µM,-,-,-,-
COc1ccc(OCc2cc(-c3ccc(Cl)cc3)no2)cc1,0,0,0,0,0
COc1cc(OC)c(CN2CCCN(C)CC2)cc1Br,7.08µM,?,0,?,0
O=S(=O)(/C=C/C=C/S(=O)(=O)c1ccccc1)c1ccccc1,8.9µM,?,14µM,1µM,?
CCc1ccc(S(=O)(=O)/N=C2\C=C(NS(=O)(=O)c3ccccc3)C(=O)c3ccccc32)cc1,0,-,-,-,-
COc1ccc(C2Nc3ccc(NC(=O)CO)cc3C(=O)N2Cc2cccc(Cl)c2)cc1COc1ccc(NC(C)=O)cc1 (configuration not stated),-,-,0,-,0
C[C@@H]1CN([C@H](C)CO)C(=O)CCCn2nncc2CO[C@H]1CN(C)S(=O)(=O)c1cccc(C#N)c1,-,-,5.01µM,-,?
CC(C)N1C/C(=C/c2cccnc2)C(=O)/C(=C/c2cccnc2)C1,?,4.5µM,0,13µM,0
c1ccc2c(c1)N1CCCN=C1N2CCN1CCCCC1,?,13µM,-,0,-
Cc1ccc(NC(=O)Cn2c(=O)n(Cc3ccc4c(c3)OCO4)c(=O)c3ccccc32)c(C)c1,-,?,0,0,0
CN(C)CCOC1c2ccccc2CSc2ccccc21 (configuration not stated),0,?,0,0,0
COc1ccc2c(c1)[C@@]1(OCCC=C[C@@H]1C)C(=O)N2Cc1ccc(Br)cc1,-,0,-,-,-
O=C(c1ccoc1)N1CCOc2ccc(CN3CCC(Oc4cccnc4)CC3)cc2C1,-,-,0,-,0
COc1ccc(C2c3c(-c4ccccc4O)n[nH]c3C(=O)N2Cc2ccco2)cc1 (configuration not stated),0,0,0,0.58µM,0
CCN1CCc2c(sc(NC(=O)c3cc4ccccc4cc3OC)c2C(N)=O)C1,8.91µM,11.2µM,?,0,14.1µM
Cc1ccc(N(CC(O)Cn2c3ccccc3c3ccccc32)S(=O)(=O)c2ccc(F)cc2)cc1 (configuration not stated),-,?,0[7.34 µM],0,0[7.34 µM]
Cc1nn(CC(=O)N2CCC(C)CC2)c(=O)c2cc3occc3n12,-,0,0,0,0
COc1cc(C)c(CN2CCC3(CCC(CNC(=O)c4ccnn4C)O3)CC2)cc1C (configuration not stated),-,-,0,-,0
Cn1c(NC(=O)c2ccc(F)cc2)nc2ccccc21,0,-,-,-,-
SMILES,HCV inhibitor,Marburg entry inh,Vaccinia Venus,Lassa entry inh,Vaccinia mCherry
CCOC(=O)c1c(NC(C)=O)sc2c(O)cccc12,0,0,-,0,-
N=c1ccn2c(n1)OC1C(O)C(CO)OC12 (configuration not stated),0,-,?,-,28.2µM
O=C(Nc1nc(-c2ccccn2)cs1)c1ccc(Cl)s1,?,-,?,-,3.16µM
OCc1cnc(SCc2ccccc2F)n1Cc1ccc(F)cc1,-,-,0,0,0
COc1ccccc1N1CCN(CCS(=O)(=O)c2cc(Cl)ccc2Cl)CC1,-,-,?,-,8.9µM
c1ccc(-c2nc(-n3ccnc3)nc(-n3ccnc3)n2)cc1,?,?,-,0,-
Cc1ccc(S(=O)(=O)CC(C)(O)C(=O)Nc2cccc(C(F)(F)F)c2)cc1 (configuration not stated),0,0,-,0,-
C=C1C=C(C)n2ncc(C(=O)Nc3cccc(C(=O)Nc4cccc(C(F)(F)F)c4)c3)c2N1,-,-,0,-,0
COc1ccc(C[C@H]2CN3C(=NC[C@H]3Cc3ccccc3)N2CCNC(=O)CCC2CCCCC2)cc1,0,-,?,-,11µM
CCOc1cc(CNC2CCCC2)ccc1OCc1ccccc1Cl,3.2µM,-,-,-,-
CCOc1ccc(Nc2cc(C)nc(-n3nc(C)cc3C)n2)cc1,?,0.25µM,16µM,?,?
CC(C)COc1ccc(C(=O)Nc2cc3nn(-c4ccccc4)nc3cc2Cl)cc1,-,0,0,0,0
O=C(COc1ccccc1-c1ccccc1)N/N=C/c1cccc2ccccc12,1.8µM,?,?,?,?
COC(=O)[C@@H]1CCCN1C(=O)c1c(OC)cc(=O)n2c1CCN(Cc1ccc3cccnc3c1)CC2,-,-,0,-,0
Cc1sc2ncnc(N3CCC(C(=O)Nc4nnc(CC(C)C)s4)CC3)c2c1C,0,0,0,0,0
Cc1ccc(C(=O)Nc2ccc(S(=O)(=O)NCc3ccco3)cc2)cc1,?,0,-,0,-
CC1CCc2nc(NC(=O)c3ccco3)sc2C1 (configuration not stated),?,1.26µM,?,0.282µM,0
CCOc1ccc(CNC(=S)N/N=C/c2ccc(OC)c(OC)c2)cc1,0,0,?,2.8µM,?
NS(=O)(=O)c1ccc(NC(=S)Nc2ccn(Cc3cccc4ccccc34)n2)cc1,10µM,6.31µM,0,3.55µM,0
CNCc1ccccc1Sc1cccc2ccccc12,?,?,0,?,0
Oc1ccc2ccccc2c1C=Nc1ccccc1-c1nc2ccccc2[nH]1,11µM,?,0,?,?
Cc1cc(=O)oc2c1ccc1oc(/C(=N/O)c3ccccc3)c(C)c12,6.3µM,?,-,?,-
O=C1OCCC=C1C(O)CCc1ccccc1 (configuration not stated),-,0,-,-,-
Cc1ccc(NC(=O)c2ccc3c(=O)n4c(nc3c2)CCCCC4)cc1F,10µM,?,0,0,0
Cc1ccc(C2(c3noc(CN(C)CCO)n3)CCCC2)cc1,0,0,0,?,0
Cc1ccc(NC(=O)N2CCCCC2)cc1NC(=O)N1CCCCC1,0,-,0,-,0
CCn1cc(CNC(=O)c2ccc(OC3CCN(Cc4ccccn4)CC3)cc2)cn1,10µM,0,0,?,?
c1ccc2c(c1)N1CCN=C1N2CCN1CCCCC1,?,?,0,0,0
CCN=c1scc(-c2ccc3c(c2)NC(=O)CO3)n1N=C1CCCC1,15.8µM,3.98µM,?,?,?
COCC(=O)Nc1cc(C(=O)NCCc2ccccc2)ccc1Cl,0,?,0,10µM,0

# Compound activity: PubChem BioAssay, National Center for Advancing Translational Sciences (NCATS)
